# Compound activity deposited in PubChem by National Center for Advancing Translational Sciences (NCATS).
# Compounds with a hit are over-represented: about 12% of the library has one in this group of screens.
# BAZ2B inh – qHTS Assay for Inhibitors of BAZ2B | Bromodomain adjacent to zinc finger domain protein 2B (Homo sapiens), Q9UIF8 | AlphaScreen BAZ2B-H3K14Ac peptide displacement | Potency, µM (top dose mostly 114 µM), inactives show at the highest dose activity change, negative = inhibition, actives largely listed as inhibitors | actives 4.4% (n = 360,000) | AID 504333, 2011; note: % is set by controls: 0 for no effect and ±100 for the full control effect; nearly all actives have a fitted effect of over 60% in size
#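 In this displacement format the biotinylated H3(5-23) peptide acetylated at Lys14 serves as ligand at 50 nM, with BAZ2B at 50 nM in PBS pH 7.4 containing 0.01% Tween-20. Donor and acceptor beads are 10 ug/mL final.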
# L3MBTL1 inh – qHTS Assay for the Inhibitors of L3MBTL1 | Potency, µM (titrated, usually from 57.1 µM), without a hit: at the top dose activity, negative = inhibition, actives largely listed as inhibitors | AlphaScreen L3MBTL1–H3K9me1 peptide binding | actives 0.66% (n = 230,000) | AID 485360, 2010; note: % is set by controls: 0 for no effect and ±100 for the full control effect; nearly all actives have a fitted effect of over 60% in size
#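 Displacement of a biotinylated histone H3(1-15) peptide monomethylated at Lys9 (75 nM) from L3MBTL1 (50 nM) was measured by AlphaScreen after a 30 min room-temperature compound incubation; cefsulodin titration served as intraplate control.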
# Sfp inh – qHTS Assay for Inhibitors of Bacillus subtilis Sfp phosphopantetheinyl transferase (PPTase). Biochemical Sfp PPTase activity, qHTS. Potency, µM, for inactives: largest response in the series, negative = inhibition, actives largely listed as inhibitors. actives 3.5% (n = 310,000). AID 1490, 2009;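 note: the enzyme is Sfp with the accession as filed and its product quenches rhodamine fluorescence; 0% = enzyme reaction without inhibitor and -100% = no enzyme wells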
#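 Compounds were incubated with enzyme (final 15 nM) for 15 min at room temperature before substrate addition started the reaction. Fluorescence at 525 nm excitation, 598 nm emission was recorded immediately and after 30 minutes.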
# HP1b binding inh – HTS for Inhibitors of HP1-beta Chromodomain Interactions with Methylated Histone Tails. actives 0.56% (n = 390,000). AlphaScreen HP1-beta / biotin-H3K9me3 peptide binding. Potency, µM (series often up to 114 µM), inactives show at the highest dose activity change, negative = inhibition, usual class: inhibitors. AID 540317, 2011. Chromobox protein homolog 1 (Homo sapiens), P83916; note: nearly all actives have a fitted effect of over 70% in size
# Target sequence (P83916 whole entry, looked up): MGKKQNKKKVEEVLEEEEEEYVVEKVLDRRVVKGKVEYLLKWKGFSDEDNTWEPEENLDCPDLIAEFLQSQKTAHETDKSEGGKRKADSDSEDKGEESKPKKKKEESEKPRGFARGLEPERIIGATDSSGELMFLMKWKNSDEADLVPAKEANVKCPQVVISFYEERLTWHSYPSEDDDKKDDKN
#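 HP1-beta protein (50 nM final) preincubated 30 min at room temperature with biotinylated H3(1-18)K9me3 peptide (50 nM) in PBS pH 7.4, 0.01% Tween-20, then compound added for 30 min. AlphaScreen streptavidin donor/nickel chelate acceptor beads (10 ug/mL final), 30 min dark, luminescence read.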
# G9a block – qHTS Assay for Inhibitors of Histone Lysine Methyltransferase G9a. G9a H3K9 monomethylation, AlphaScreen, 2 h. actives 8.8% (n = 350,000). Potency, µM (titrated, usually from 102 µM), for the others: at the highest dose activity, negative = inhibition, most hits filed as inhibitors. AID 504332, 2011. Histone-lysine N-methyltransferase EHMT2 (Homo sapiens), Q96KQ7; note: % is set by controls: 0 for no effect and ±100 for the full control effect; nearly all actives have a fitted effect of over 75% in size
# Target sequence (Q96KQ7 913-1193 limits assumed): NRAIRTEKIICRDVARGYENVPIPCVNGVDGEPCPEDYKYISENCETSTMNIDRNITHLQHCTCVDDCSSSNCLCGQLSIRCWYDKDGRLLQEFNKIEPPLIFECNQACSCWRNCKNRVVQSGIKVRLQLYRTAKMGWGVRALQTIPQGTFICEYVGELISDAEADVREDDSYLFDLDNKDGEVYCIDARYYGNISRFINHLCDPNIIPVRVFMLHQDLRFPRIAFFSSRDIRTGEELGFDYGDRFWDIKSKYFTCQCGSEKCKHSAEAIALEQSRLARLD
#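 Quantitative HTS format: methyltransferase activity on a biotin-tagged H3K9 peptide is measured by AlphaScreen, using a rabbit anti-monomethyl-H3K9 antibody with streptavidin donor and anti-IgG acceptor beads. Final levels are 20 nM enzyme, 500 nM peptide, 20 uM SAM; 2 h RT.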
# JMJD2A Tudor inh – qHTS Assay for Inhibitors of JMJD2A-Tudor Domain; AlphaScreen JMJD2A-Tudor / H3K4me3 peptide binding; Potency, µM (doses to about 114 µM), for the others: at the highest dose activity change, negative = inhibition, most hits filed as inhibitors; actives 4.4% (n = 390,000); note: % is set by controls: 0 for no effect and ±100 for the full control effect; nearly all actives have a fitted effect of over 50% in size
# An asterisk follows results filed as active; ? = inconclusive; nt = not tested or not shown; [ ] = another dose, or the depositor's remark. Calls come from the whole dose curve; as a rule, active = well fitted curve in the direction sought with a large enough effect; inconclusive = small, poorly fitted or top-dose-only effect, or another doubt; inactive = no such curve, though single readings can be large; an effect the other way counts as inactive or inconclusive. Potency is the fitted concentration of half-maximal effect.
SMILES,BAZ2B inh,L3MBTL1 inh,Sfp inh,HP1b binding inh,G9a block,JMJD2A Tudor inh
O=C(/C=C/c1ccco1)NC(=S)Nc1ccccc1O,39.8µM*,-28.5%,-54.2%,?,31.6µM*,-8.3%[11.4 µM]
O=C(CSc1ccc2nnc(-c3cccc(F)c3)n2n1)NCC1CCCO1 (stereo unspecified),-4.0%,1.9%,?,?,5.01µM*,31.6µM*
CCOc1ccccc1NC1=NCC(=O)N1Cc1ccc(F)cc1,?,8.7%,4.0%,13.2%,50.1µM*,-14.6%
CC(=O)N1CCN(c2ccc(NC(=S)NC(=O)c3ccccc3)cc2)CC1,0.3%,2.7%,4.2%,-17.3%,-24.7%[59 µM],?
C=CCn1c(SCCN2C(=O)c3ccccc3C2=O)nc2scc(-c3ccccc3)c2c1=O,-2.9%,3.7%,-12.2%,12.2%,-9.0%,10.5%
CN1CCN(c2ccc(NC(=O)c3ccc(Oc4ccccc4)cc3)cc2)CC1,?,nt,0.2%,-38.4%,50.1µM*,?
O=C(CSc1nc(-c2ccc(F)cc2)cc(C(F)(F)F)n1)NCCc1ccccc1,?,nt,nt,5.6%,-20.6%[59 µM],-0.7%
CC1CCC(N2CC(=O)N(C3CCCCC3)C(c3ccc(Cl)cc3)C2=O)CC1 (stereo unspecified),-3.7%,nt,nt,21.1%,-41.3%[59 µM],-19.9%
Cc1ccc(C)c(OCC(=O)Nc2ccc(S(=O)(=O)Nc3ccccn3)cc2)c1,-5.2%,-5.1%,-3.3%,-15.8%,50.1µM*,-23.4%[57.1 µM]
O=C1c2cccnc2C(=O)N1Cc1ccc(F)cc1S(=O)(=O)NCc1ccco1,?,nt,3.6%,64.7%,-5.2%,27.6%
N#Cc1cccc2c1-c1ccccc1/C2=N/NC(N)=S,?,nt,-26.1%,-15.6%,89.1µM*,?
Cc1nc(NC(=O)c2ccc(Cl)cc2)sc1-c1csc(Nc2cccc(F)c2)n1,-3.2%[57.1 µM],-9.7%,4.5%,nt,50.1µM*,nt
Cc1ccc(S(=O)(=O)N2CCOCC2)cc1NC(=O)c1ccc(F)cc1F,nt,-1.7%,nt,25.4%,nt,12.2%
C=CCN1CCN(C(c2cc(OC)ccc2OC)c2nnnn2CC2CCCO2)CC1 (stereo unspecified),nt,11.2%,0.5%,9.4%,12.6µM*,-14.4%[11.4 µM]
CC(C)(C)OC(=O)Cc1nnc(-c2nc3ccccc3[nH]2)o1,nt,nt,nt,nt,nt,-13.7%
CC(C)CC(=O)Nc1ccc(S(=O)(=O)Nc2cc3c(cc2N2CCOCC2)n(C)c(=O)c(=O)n3C)cc1,-16.6%,nt,nt,31.3%,?,-11.7%
O=C(c1cccs1)N1CCN(C(=O)c2cccs2)C1=S,nt,nt,nt,32.2%,nt,-18.1%
CC1C/C(=C/c2ccccn2)C(=O)/C(=C/c2ccccn2)C1 (stereo unspecified),?,0.4%,44.7µM*,10.4%,50.1µM*,-9.7%
COc1ccc2c(c1)c(CC(=O)Nc1cccc(F)c1C)c(C)n2C(=O)c1ccc(Cl)cc1,-0.3%,nt,nt,13.6%,23.5%[59 µM],-20.9%
CCOc1ccc2nc(N3CCCC(C(=O)NCc4ccc(OC)cc4)C3)sc2c1 (stereo unspecified),-7.7%,nt,nt,32.4%,6.9%[59 µM],-1.5%
CCn1c(=O)c(C(=O)CN2CCCc3ccccc32)c(N)n(Cc2ccccc2)c1=O,?,-11.9%,-5.3%,?,-12.5%[59 µM],35.5µM*
N#C/C(=C\c1ccc(Cl)c([N+](=O)[O-])c1)c1ccccn1,?,-7.7%[11.4 µM],-17.4%,?,?,?
CCN(CC)CCOC(=O)c1ccc(Nc2c3c(nc4ccccc24)CCC3)cc1,nt,nt,nt,32.6%,?,-30.0%
COc1ccc(N2CCN(CC(O)COc3ccc(C)cc3C)CC2)cc1 (stereo unspecified),39.8µM*,nt,-4.1%,?,39.8µM*,44.7µM*
CC(C)Nc1nnc(SCC(=O)Nc2ccc(F)cc2)s1,3.4%,-5.4%,-11.8%,11.4%,39.8µM*,-5.5%
SMILES,BAZ2B inh,L3MBTL1 inh,Sfp inh,HP1b binding inh,G9a block,JMJD2A Tudor inh
Nc1nnnn1/N=C/c1cc(Cl)cc(Cl)c1O,-3.0%,-0.3%,-8.8%,16.5%,nt,39.8µM*
COc1cc2cnc(-c3ccccc3F)cc2cc1OC,nt,4.6%,nt,25.4%,nt,-10.4%
O=CN1CCN(S(=O)(=O)c2ccc(S(=O)(=O)NC3CCCCC3)cc2)CC1,7.3%,nt,-4.4%,5.6%,44.7µM*,-0.7%
Cc1ccc(C)c(N2CCN(C3(c4ccccc4)C(=O)c4ccccc4C3=O)CC2)c1,6.31µM*,nt,nt,-23.7%,7.08µM*,?
COc1ccc([C@@H]2C=C(C(=O)O)O[C@H](OCCCCO)C2)cc1,79.4µM*,nt,27.3%,34.3%,-10.5%[12.7 µM],?
O=C(COC(=O)Cc1n[nH]c(=O)c2ccccc12)NNC(=O)c1ccc(Cl)cc1,-3.8%,-8.6%,nt,36.7%,44.0%[12.7 µM],-8.6%
Nc1nnc(SCC(=O)NNC(=O)c2ccc(Cl)cc2)s1,-1.3%,2.5%,nt,23.4%,8.91µM*,-16.9%
COc1ccc(-c2oc3cc(OC)ccc3c(=O)c2O)cc1,nt,nt,-3.1%,nt,nt,nt
COc1cc(NCc2ccccc2O)c2ncccc2c1,?,?,45.7%,19.0%,27.4%,-28.8%
COc1ccc(C(=O)c2ccc(O)cc2)c(O)c1O,nt,nt,28.2µM*,nt,nt,nt
Cn1c(N)c(-c2ccccc2)c2ccc([N+](=O)[O-])cc2c1=O,?,nt,-20.3%,?,35.5µM*,?
Cc1ccc([C@@H]2CC=C(C(=O)O)[C@H](c3ccc(C(C)(C)C)cc3)N2S(=O)(=O)c2ccc(C)cc2)cc1,nt,-5.8%,nt,30.5%,nt,?
CCN(CC)C(=O)Cn1cc(C(=O)C(=O)N2CCN(C)CC2)c2ccccc21,2.9%,nt,-1.5%,10.7%,nt,-2.1%
CCCN1CCN(c2nnc(-n3cccc3C(=O)Nc3cc(Cl)ccc3C)s2)CC1,?,nt,nt,11.7%,?,?
CS(=O)(=O)N1CCN(c2ccc(NC(=S)NC(=O)c3ccc4c(c3)OCO4)cc2)CC1,-0.7%,-18.4%,13.6%,27.7%,?,-22.4%
